Screening data as filed in PubChem BioAssay.
Mcl-1 Bim block – human Bim-Mcl-1 interaction inhibition; Q07820; 0.1% of 190,000 active; AID 1009; inhibition, % at 10 µM; Bead-based flow cytometry, Bim peptide-Mcl-1 binding; in the data active means inhibition above about 40%;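 further: 0% = no compound tracer wells and 100% = peptide blocker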
Target sequence (Q07820 whole entry, looked up): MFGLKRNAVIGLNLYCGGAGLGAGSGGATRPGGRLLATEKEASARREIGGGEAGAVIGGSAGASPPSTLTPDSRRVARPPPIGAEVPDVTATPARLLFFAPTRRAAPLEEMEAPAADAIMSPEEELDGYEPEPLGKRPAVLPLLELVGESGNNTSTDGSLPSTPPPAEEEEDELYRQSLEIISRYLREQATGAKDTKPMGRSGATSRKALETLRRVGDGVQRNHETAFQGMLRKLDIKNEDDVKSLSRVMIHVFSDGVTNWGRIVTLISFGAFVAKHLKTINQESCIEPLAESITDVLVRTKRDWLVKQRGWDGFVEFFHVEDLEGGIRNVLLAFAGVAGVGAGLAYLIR
MCL1-BIM inh – MCL1-BIM-BH3 interaction inhibition (human); Q07820; GST-MCL1 / FITC-Bim-BH3 fluorescence polarization; inhibition, % at 10.9 µM; 0.68% of 320,000 active;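 active means inhibition above the mean inhibition of all tested compounds plus 3 SD, set per campaign, cut at about 40% in these data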;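 further: 0% = DMSO wells and 100% = unlabeled Bim-BH3 peptide control; higher means more loss of mP so more displacement of Bim peptide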
BCLXL inh – Bcl-xL (human) inhibition. GST-Bcl-xL / FITC-Bim BH3 peptide fluorescence polarization. Q07817. 0.7% of 320,000 active. inhibition, % at 10.9 µM. AID 2129;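 active means inhibition above the mean of all tested compounds plus 3 SD, cutoff set per campaign, cut at about 30% in these data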;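 further: 0% = DMSO wells and 100% = unlabeled Bim-BH3 peptide competitor; inhibitors lower millipolarization by displacing the labeled peptide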
GLD-1 TGE inh – GLD-1-TGE RNA interaction inhibition (C. elegans); Q17339; purified GLD-1 + fluorescein TGE RNA, fluorescence polarization; inhibition, % at 5.96 µM; 0.44% of 320,000 active; AID 2280;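 active means percent inhibition above a per-plate cutoff, the plate mean of test compounds plus 3 SD, cut at about 30% in these data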;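 further: 0% = DMSO wells with GLD-1 and probe and 100% = wells lacking GLD-1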
Mcl1 Bid PPI – Mcl-1/Bid interaction inhibition | 0.97% of 220,000 active | Q07820 | inhibition, % at 21.7 µM | TR-FRET Mcl-1/Bid-Dy647 peptide binding, 1536-well;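 active means compounds that cut the binding signal by more than half at the single screening dose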;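 further: His-tagged Mcl-1 with europium anti-His antibody binding Bid BH3 peptide; 0% = Mcl-1 plus peptide wells and 100% = peptide-only wells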
Mcl1-Noxa inh – Mcl-1/Noxa interaction inhibition; TR-FRET Mcl-1/Noxa peptide binding, 2 h; AID 1022; Q07820; inhibition, % at 21.7 µM; 1.5% of 220,000 active;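 active means compounds that cut the protein-peptide binding signal by more than 50% relative to plate controls in a single-dose test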;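 further: His-tagged Mcl-1 with rhodamine Noxa BH3 peptide and terbium anti-His antibody; 0% = Mcl-1 plus Noxa peptide wells and 100% = peptide-only wells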
Active calls of the source: *; . = no result shown. The list is not random: actives were taken first. Their share in the collection is about 2.3%.

SMILES	Mcl-1 Bim block	MCL1-BIM inh	BCLXL inh	GLD-1 TGE inh	Mcl1 Bid PPI	Mcl1-Noxa inh
COc1cc(/C=N/Nc2nn3cnnc3c3ccccc23)ccc1O	28.0	2.4	9.2	1.2	-7.8	68.4*
O=C(Cn1nc(C(=O)O)c2ccccc2c1=O)Nc1ccc2c(c1)C(=O)c1ccccc1C2=O	.	2.3	12.3	2.8	75.4*	80.1*
Cc1cc(=O)nc2c3ccccc3n(C(C)C(=O)NCCC(C)C)n12 (stereo not drawn)	.	5.2	3.5	-1.9	13.8	-10.6
CNC(=O)c1c(NC(=O)CCS(=O)(=O)c2ccc(F)cc2)sc(C)c1C	.	4.9	2.5	4.9	.	.
Cc1ccccc1OC(C)C(=O)NCCCN1CCOCC1 (stereo not drawn)	.	9.7	5.3	2.0	.	.
CCOC(=O)N1CCN(c2c(NCCCN(CC)CC)c(=O)c2=O)CC1	-4.0	6.7	-1.3	-1.6	-26.7	2.9
N#C/C(=C/c1ccc(OCc2ccc(C(=O)O)cc2)c(Br)c1)c1cccc(F)c1	-8.0	9.0	9.7	-3.7	-43.0	74.3*
CC1(c2ccccc2Cl)NC(=O)N(CC(=O)N2c3ccccc3NC(=O)C2(C)C)C1=O (stereo not drawn)	.	-12.6	-10.3	4.7	.	.
O=C(NC1CC(=O)N(c2cccc(F)c2)C1)N1CCN(C(=O)c2ccco2)CC1 (stereo not drawn)	.	1.6	-0.7	0.7	.	.
CCCCn1c(O)c(N=NC(=O)c2ccccc2NS(=O)(=O)c2cccs2)c2ccccc21	0.0	15.9	5.1	4.8	-37.4	8.2
Cc1cccc(OC(C)C(=O)Nc2ccccc2C(=O)N2CCCCC2)c1 (stereo not drawn)	.	-8.0	-2.0	5.6	.	.
CCN(CC)c1ccc(NC(=O)c2cc(Cl)ccc2OC)cc1	1.0	8.9	4.2	3.0	8.3	65.8*
CCN(CC)c1ccc(NC(=O)c2cccc(C)c2OC)c(C)c1	2.0	-5.2	2.4	4.6	-21.4	62.2*
Cc1cc(O)ccc1N/C=C(\C#N)c1nc2ccccc2o1	-2.0	-5.4	4.0	3.1	92.7*	27.7
CCOC(=O)Cc1csc(NC(=O)c2csc(C)c2)n1	-5.0	8.0	3.0	6.8	-17.1	8.2
O=C(/C=C/c1ccco1)NC(=S)Nc1cc(-c2nc3ccccc3s2)ccc1Cl	-4.0	-1.6	-1.4	-1.8	62.9*	64.2*
Cc1cc(C2=NNC(=NC3CC3)SC2)c(C)n1Cc1ccco1	61.0*	3.4	7.0	3.4	-38.6	19.0
Cc1ccc(NC(=O)Cn2c(O)c(N=NC(=O)c3ccncc3)c3ccccc32)cc1	-3.0	3.6	3.0	2.0	26.8	39.4
O=C(Nc1ccc(Cl)cc1)c1cc2c(cc1O)[nH]c1ccccc12	.	-0.5	-0.6	10.2	34.1	61.5*
O=C(O)c1cccc2c1/C(=N/Nc1ccc([N+](=O)[O-])cc1[N+](=O)[O-])c1ccccc1-2	.	12.7	11.5	8.4	.	.
C=CCn1c(C)c(/C=C/c2cc[n+](C)cc2)c2ccccc21	.	-130.3	-74.5	74.2*	.	.
COC(=O)c1cccc(N(CC(=O)NC2CCCC2)C(=O)CNC(=O)c2cccs2)c1	.	1.8	-0.7	2.0	.	.
COCCN(CCOC)C(=O)c1c[nH]c2ccc(S(=O)(=O)N(C)c3ccc(F)cc3)cc2c1=O	-3.0	3.4	5.0	0.0	62.3*	40.8
CCCC(=O)Nc1ccc2oc(-c3cccnc3)nc2c1	-2.0	-3.6	1.8	-3.9	85.8*	-2.0
COC(=O)c1cc(N=Nc2sc(N)nc2C)cc(C(=O)OC)c1	.	2.8	2.6	-1.5	-5.1	52.8*
SMILES	Mcl-1 Bim block	MCL1-BIM inh	BCLXL inh	GLD-1 TGE inh	Mcl1 Bid PPI	Mcl1-Noxa inh
O=P(CCCO)(Cc1ccccc1)Cc1ccccc1	.	-3.4	-0.2	-1.2	.	.
COc1ccc(S(N)(=O)=O)cc1C(=O)NC1CCCc2ccccc21 (stereo not drawn)	.	-5.5	2.4	-4.1	.	.
Cc1ccc(Nc2nc(N)c([N+](=O)[O-])c(NCc3ccccc3)n2)cc1	.	0.0	4.2	7.7	-1.8	2.6
CCOC(=O)c1nc(C)sc1-c1ccnn1S(=O)(=O)c1ccc(C)cc1	.	1.6	1.6	1.5	69.4*	0.5
O=C(NCC1CCCO1)c1cccc2c1C(=O)c1ccc(N3CCC(Cc4ccccc4)CC3)cc1S2(=O)=O (stereo not drawn)	.	.	.	6.2	.	.
Cc1c(/C=N/Nc2ccc(F)cc2)c(O)n(C)c(=O)c1C#N	0.0	7.9	6.7	-6.1	-32.3	59.9*
